Screens as filed in PubChem.
A selection: hits, their analogues and other compounds. The true share with any hit is near 7.6%.
p53 reactivation: re-activators of mutant p53; H1299 p53-A138V BP100-luciferase reporter, luminescence, 24 h; Potency, µM (top dose mostly 92.2 µM), actives largely listed as activators; 320,000 compounds, 0.063% hits; AID 504706; note: nearly all actives have a fitted effect of over 45% in size
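H1299 (p53-null), stable ts p53-A138V + BP100-Luc; 1000 cells/well, Opti-MEM/10% FBS; cpd 4 pt, 1:5; 24 h, 37 deg C, 5% CO2; detection reagent 10 min RT; luminescence.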
BRCA1 expr up: increases BRCA1 expression; MCF7-BRCA1-FFLuc reporter, luminescence, 48 h; response scale: scaled: vehicle 0%, 10 µM genistein 100%; Potency, µM (highest dose often 46.1 µM), most hits filed as activators; 380,000 compounds, 1.1% hits; note: nearly all actives have a fitted effect of over 80% in size
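Activators of BRCA1 expression were detected as increased firefly luciferase luminescence in engineered MCF7 cells after 48 h compound incubation. Signals were scaled to genistein 10 microM as full activation.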
Gal4-VP16 FLuc: counter-screen for ROR gamma inhibitors: Gal4-VP16 reporter; Drosophila S2 Gal4-VP16 UAS-luciferase, luminescence, 20 h; Potency, µM (doses to about 53.6 µM), hits mostly inhibitors; 310,000 compounds, 3.5% hits; AID 2546;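 note: Gal4-VP16 expression switched on by copper sulfate through the metallothionein promoter; nearly all actives have a fitted effect of over 50% in size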
Giardia kill: Giardia lamblia killing | Giardia lamblia trophozoite viability | activity change, % at 7.66 µM, hits read low | AID 540267 | 340,000 compounds, 0.15% hits; in the data active = activity change below about -80%; inconclusive = between about -30% and that limit;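 note: parasites exposed to compound for two days anaerobically before the ATP read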
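ATP-content bioluminescence gauges trophozoite survival. Cells (100/well) receive compound and incubate anaerobically for 48 hrs at 37 deg C; detection reagent follows for 15-30 min at room temperature.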
ELG1 repair inh: inhibitors of ELG1-dependent DNA repair in HEK293T cells; HEK293T ELG1-luciferase reporter, luminescence, 16 h; DNA damage induced by 5-fluorouridine; Potency, µM (top dose mostly 46.1 µM), hits mostly inhibitors; 330,000 compounds, 2.3% hits; note: nearly all actives have a fitted effect of over 55% in size
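Step one: seed 2,000 cells per well. Step two: pin-transfer compound or DMSO alongside 5-fluorouridine. Step three: incubate 16 hr, 37 °C, 5% CO2. Step four: add ONE-Glo, wait 30 min, read luminescence.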
RORg inh: inhibitors of mouse ROR gamma transcriptional activity; P51450; Drosophila S2 Gal4-RORgamma UAS-luciferase reporter, 20 h; Potency, µM (highest dose often 53.6 µM), actives largely listed as inhibitors; 310,000 compounds, 5.4% hits; AID 2551; note: nearly all actives have a fitted effect of over 60% in size
Target sequence (P51450 whole entry, looked up, the tested form may be a part): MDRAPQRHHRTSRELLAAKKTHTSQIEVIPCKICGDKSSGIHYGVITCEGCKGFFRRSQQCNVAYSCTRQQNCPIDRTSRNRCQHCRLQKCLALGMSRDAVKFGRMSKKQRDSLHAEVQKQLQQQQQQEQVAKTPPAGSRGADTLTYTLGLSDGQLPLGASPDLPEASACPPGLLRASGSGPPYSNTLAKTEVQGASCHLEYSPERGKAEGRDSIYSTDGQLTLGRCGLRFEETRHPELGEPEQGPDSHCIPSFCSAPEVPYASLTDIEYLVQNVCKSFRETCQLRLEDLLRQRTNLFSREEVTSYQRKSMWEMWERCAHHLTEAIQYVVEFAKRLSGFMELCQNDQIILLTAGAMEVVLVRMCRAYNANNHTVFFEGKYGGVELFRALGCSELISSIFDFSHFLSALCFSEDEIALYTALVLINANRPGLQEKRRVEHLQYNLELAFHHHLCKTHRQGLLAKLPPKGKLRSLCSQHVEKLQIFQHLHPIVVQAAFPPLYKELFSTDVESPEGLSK
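Drosophila S2 cells stably expressing Gal4-DBD/mouse RORγ fusion under metallothionein promoter plus UAS-luciferase; compound 1 h, then 700 uM CuSO4 induction for 20 h at ambient temperature; inhibition read as reduced luminescence.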
Of the large screens only hits and unclear results are named; the others gave an inactive call. Unless noted, calls come from the whole dose curve; as a rule, active = well fitted curve in the direction sought with a large enough effect; inconclusive = small, poorly fitted or top-dose-only effect, or another doubt; inactive = no such curve, though single readings can be large; an effect the other way counts as inactive or inconclusive.

COc1ccc(C(=O)NC(=S)NNC(=O)c2ccc(NC(=O)C(C)C)cc2)cc1	Gal4-VP16 FLuc 15.8µM, RORg inh inconclusive
COc1cc(NC(=O)c2cc(-c3ccccc3)on2)cc(OC)c1OC	ELG1 repair inh inconclusive (no result: p53 reactivation)
Cc1[nH]c(=O)nc2c1CCC2	none
C/C(=N\NC(=S)Nc1ccccc1C)c1ccc(O)cc1	Gal4-VP16 FLuc inconclusive, RORg inh 10µM
O=C1NN(c2ccc(Cl)cc2)C(=O)/C1=C\c1ccc(-c2cccc(C(=O)O)c2)o1	BRCA1 expr up 8.9µM, ELG1 repair inh inconclusive
Cc1ccc(NC(=O)CCOc2ccccc2)cc1	p53 reactivation inconclusive, BRCA1 expr up 7.1µM, ELG1 repair inh inconclusive
COc1cccc(CN(C)C(=O)c2cc(COc3ccc4ncccc4c3)on2)c1	Gal4-VP16 FLuc 6.3µM, ELG1 repair inh inconclusive, RORg inh inconclusive
CCCCCC(=O)NC(=S)Nc1ccc(N2CCCCC2)c(Cl)c1	Gal4-VP16 FLuc 7.1µM, RORg inh 1.6µM
CCOC(=O)N1CCN(C(=O)CSc2nnc(Cn3c(=O)sc4ccccc43)n2C)CC1	none
C=CCCCCCCCCc1nc(=S)[nH][nH]1	RORg inh 13µM
CCCc1c(C(=O)N/N=C(\C)c2ccccc2O)nnn1-c1nonc1N	none (no result: p53 reactivation, Gal4-VP16 FLuc, Giardia kill, ELG1 repair inh, RORg inh)
COc1ccc([C@H]2CC(=O)C=C(c3ccccc3Oc3ccccc3)C2)cc1	ELG1 repair inh inconclusive (no result: Gal4-VP16 FLuc, RORg inh)
O=C(NCc1ccccc1)c1ccc2ccccc2n1	p53 reactivation inconclusive
CC(=O)c1ccc(N2CCN(C(=O)c3ccc(C(=O)c4ccccc4)cc3)CC2)cc1	ELG1 repair inh inconclusive (no result: Gal4-VP16 FLuc, RORg inh)
Nc1nc(N)c(Cc2ccc(Cl)cc2Cl)c(N)n1	ELG1 repair inh inconclusive
CCN(C(N)=S)c1ccccc1	RORg inh 11µM
CCN(CC(=O)Nc1ccc(N2CCOCC2)cc1)Cc1nc2ccccc2c(=O)[nH]1	Gal4-VP16 FLuc 12.6µM, ELG1 repair inh inconclusive, RORg inh 3.98µM
COC(=O)c1cc(S(=O)(=O)N2CCCC(C)C2)c[nH]1 (centres undefined)	none
Cc1cc(C)c2nc(NNC(=O)c3ccc(S(=O)(=O)N4CCCC(C)C4)cc3)sc2c1 (centres undefined)	p53 reactivation inconclusive, Gal4-VP16 FLuc 5.01µM, ELG1 repair inh inconclusive, RORg inh 0.794µM
CCOCCCNC(=O)CN1C(=O)COc2ccc(S(=O)(=O)N3CC(C)CC(C)C3)cc21 (centres undefined)	none
CC1C/C(=N/N2C(=O)CSC2=S)CC(C)(C)C1 (centres undefined)	RORg inh 10µM
Nn1c(SCC(=O)NC2CCCCCC2)nnc1C(F)(F)F	ELG1 repair inh inconclusive (no result: Gal4-VP16 FLuc, RORg inh)
CCCNC(=S)Nc1ccc(Cl)cc1C	Gal4-VP16 FLuc inconclusive, RORg inh 7.08µM
Cc1cc(COc2ccccc2OCc2cc(C)no2)on1	none
COCc1nnc(NC(=O)c2ccc(S(=O)(=O)N(C)Cc3ccccc3)cc2)o1	Gal4-VP16 FLuc 2.2µM, ELG1 repair inh inconclusive, RORg inh 0.79µM
COc1ccc2[nH]cc(C(O)CN3CCN(c4ccccc4)CC3)c2c1 (centres undefined)	none (no result: BRCA1 expr up, Giardia kill)
Cn1cccc1/C=C1\CC(C(C)(C)C)C/C(=C\c2cccn2C)C1=O (centres undefined)	Gal4-VP16 FLuc 5µM, ELG1 repair inh inconclusive, RORg inh inconclusive
Cc1nn(-c2cc(C)c3ccccc3n2)c2c1C1C(C2)C1(C)C (centres undefined)	Gal4-VP16 FLuc 18µM, RORg inh 0.71µM
O=[N+]([O-])c1c(Nc2ccccc2O)cc(Cl)c2nonc12	Gal4-VP16 FLuc 2.8µM, ELG1 repair inh 26µM, RORg inh 3.5µM
Nc1nnc(SCC(=O)NC2CCCCCC2)s1	none (no result: Gal4-VP16 FLuc, RORg inh)
COCCN(C(=S)Nc1cc(C)cc(C)c1)C(C)c1ccco1 (centres undefined)	RORg inh 8.9µM
